Screening results: PubChem BioAssay, National Center for Advancing Translational Sciences (NCATS)
HT1080 IDH1KD tx = qHTS for induction of synthetic lethality in tumor cells producing 2HG: qHTS for the HT-1080-IDH1KD cell line. HT-1080 IDH1 knockdown viability, ATP luminescence, 48 h. Potency, µM (top dose mostly 46.1 µM), usual class: cytotoxic. hit rate 2% among 360,000
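CellTiter-Glo luminescence after 48 h compound exposure at 37 degrees C of IDH1-knockdown HT-1080 cells in 5% FBS RPMI. %Activity scaled between DMSO wells and cell-free media wells, with curves fitted and assigned curve classes.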
DT40 TDP1 no CPT = qHTS for Inhibitors of human tyrosyl-DNA phosphodiesterase 1 (TDP1): qHTS in cells in absence of CPT. DT40 Tdp1-/- hTDP1 cells, no CPT, ATP luminescence, 48 h. Potency, µM (top dose mostly 46.2 µM), usual class: inhibitors. hit rate 15% among 420,000. AID 686978, 2013; further: nearly all actives have a fitted effect of over 55% in size
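Chicken DT40 Tdp1-/- cells complemented with human TDP1, screened without camptothecin (DMSO vehicle only), 400 cells/well. Compounds pin-transferred, cells incubated at 37 °C for at least 48 hr. Growth read as ATP-dependent luminescence (CellTiter-Glo, 30 min at RT).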
TDP1 cell CPT = qHTS for Inhibitors of human tyrosyl-DNA phosphodiesterase 1 (TDP1): qHTS in cells in presence of CPT; chicken DT40 Tdp1-/-;hTDP1 cells + 20 nM CPT, ATP luminescence, 48 h; Potency, µM (top dose mostly 46.2 µM), actives largely listed as inhibitors; hit rate 12% among 420,000; AID 686979, 2013; further: nearly all actives have a fitted effect of over 55% in size
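Chicken DT40 Tdp1-/- cells stably complemented with human TDP1 were seeded at 400 cells/well in medium containing 20 nM camptothecin, exposed to pin-transferred compounds, and grown at 37 °C for at least 48 hr. Viability was read as ATP luminescence.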
ELG1 repair inh = qHTS screen for small molecules that inhibit ELG1-dependent DNA repair in human embryonic kidney (HEK293T) cells expressing luciferase-tagged ELG1; hit rate 2.3% among 330,000; Potency, µM (titrated, usually from 46.1 µM), usual class: inhibitors; HEK293T ELG1-luciferase reporter, luminescence, 16 h; DNA damage induced by 5-fluorouridine; further: nearly all actives have a fitted effect of over 55% in size
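Overnight (16 hr) co-exposure of 2,000 cells/well to 5-fluorouridine and compound at 37 °C preceded detection. Luciferase was quantified via ONE-Glo luminescence; loss of signal denotes inhibition.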
HT1080-NT tox = qHTS for induction of synthetic lethality in tumor cells producing 2HG: qHTS for the HT-1080-NT fibrosarcoma cell line; HT-1080-NT fibrosarcoma viability, CellTiter-Glo ATP luminescence, 48 h; Potency, µM (doses to about 46.1 µM), actives largely listed as cytotoxic; hit rate 1.6% among 360,000;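 further: NT is the 2HG producing partner of a matched IDH1 knockdown line; nearly all actives have a fitted effect of over 55% in size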
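750 cells/well, RPMI + 5% FBS; 2 h settle, compound pin-transfer, 48 h at 37 degrees C. CellTiter-Glo 10 min RT, luminescence. Normalized to DMSO and media-only wells.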
IL-1B inflam inh = qHTS for Inhibitors of Inflammasome Signaling: IL-1-beta AlphaLISA Primary Screen; THP-1 LPS/ATP IL-1B secretion, AlphaLISA, 16 h; hits give low values; hit rate 4.7% among 360,000; activity change, % at 57.5 µM; in the data active means activity change below about -50%; inconclusive means mostly about -30% to -49%
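THP-1 cells pretreated 1 hr with compounds (up to 57.5 uM final), then stimulated with LPS (250 ng/mL final) plus ATP (1.25 mM final); secreted IL-1B measured by AlphaLISA after 16 hr, decreased signal indicating inhibition.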
Of the large screens only hits and unclear results are named; the others gave an inactive call. Only some compounds are listed: those with a hit (about 19% of all), similar ones and a draw of the others. Unless noted, the call rests on the fitted dose curve; in most records, active means well fitted curve in the direction sought with a large enough effect; inconclusive means small, poorly fitted or top-dose-only effect, or another doubt; inactive means no such curve, though single readings can be large; an effect the other way counts as inactive or inconclusive.

Cc1cccc(-c2nnc(-c3cccc4ccccc34)o2)c1	DT40 TDP1 no CPT inconclusive, TDP1 cell CPT inconclusive (no result: ELG1 repair inh)
CCN1CCN(C(c2ccccc2Cl)c2c(O)cc(C)n(CCOC)c2=O)CC1 (stereo unspecified)	none (no result: HT1080 IDH1KD tx, ELG1 repair inh, HT1080-NT tox, IL-1B inflam inh)
O=C(NC(NC(=S)Nc1cccc(Cl)c1)C(Cl)(Cl)Cl)OCc1ccccc1 (stereo unspecified)	HT1080 IDH1KD tx inconclusive, DT40 TDP1 no CPT 18µM, TDP1 cell CPT inconclusive, HT1080-NT tox inconclusive, IL-1B inflam inh inconclusive
Nc1c(C(=O)Nc2ccc(OC(F)(F)F)cc2)sc2nc(-c3ccncc3)ccc12	DT40 TDP1 no CPT 6.5µM, TDP1 cell CPT 10µM (no result: HT1080 IDH1KD tx, ELG1 repair inh, HT1080-NT tox, IL-1B inflam inh)
Nc1c(C(=O)NC2CC2)sc2nc3c(c(-c4ccco4)c12)CC/C3=C/c1ccco1	DT40 TDP1 no CPT 16µM, TDP1 cell CPT 18µM, IL-1B inflam inh -75
NNC(=O)c1cnn(-c2ccccc2)c1-n1cccc1	HT1080 IDH1KD tx inconclusive, HT1080-NT tox inconclusive
CCCCCn1c(C(C)NC(=O)CCC)nc2ccccc21 (stereo unspecified)	DT40 TDP1 no CPT 18µM, TDP1 cell CPT 12µM
N#CCCn1cc(/C=N/O)c(-c2ccc(-c3ccccc3)cc2)n1	HT1080 IDH1KD tx inconclusive, DT40 TDP1 no CPT inconclusive, TDP1 cell CPT 23µM, ELG1 repair inh inconclusive, HT1080-NT tox inconclusive
CCOc1ccc(NC(=O)c2cc(SC)ccc2Cl)cc1	DT40 TDP1 no CPT 16µM, TDP1 cell CPT 18µM
COc1ccccc1C(NC(=O)C1CCN(CCOc2ccccc2)CC1)c1ccccn1 (stereo unspecified)	DT40 TDP1 no CPT inconclusive, TDP1 cell CPT inconclusive, HT1080-NT tox inconclusive (no result: ELG1 repair inh)
CCOc1cc2[nH]c(=S)n(C3CCN(Cc4ccccc4)CC3)c(=O)c2cc1OCC	DT40 TDP1 no CPT inconclusive
COCC(C)n1c(COc2ccccc2F)nnc1SCC(=O)Nc1oc(C)c2c(C)n[nH]c(=O)c12 (stereo unspecified)	none
COc1ccc2c(C)cc(N3CCN(Cc4ccccc4)CC3)nc2c1	none
Cc1cc(S(=O)(=O)NCc2ccccc2)ccc1OCC(=O)Nc1cccc([N+](=O)[O-])c1	HT1080 IDH1KD tx inconclusive, DT40 TDP1 no CPT 21µM, TDP1 cell CPT 18µM, ELG1 repair inh inconclusive, IL-1B inflam inh inconclusive
O=C(c1cc(S(=O)(=O)N2CCOCC2)ccc1Cl)N1CCc2ccccc2C1	DT40 TDP1 no CPT inconclusive
O=c1[nH]c(C2CCN(S(=O)(=O)c3ccccc3F)CC2)nc2c1nnn2Cc1ccc(OC(F)(F)F)cc1	DT40 TDP1 no CPT inconclusive, TDP1 cell CPT inconclusive, ELG1 repair inh 18µM
O=C(CCl)Nc1cc(-c2ccccc2)nn1-c1ccccc1	HT1080 IDH1KD tx 1.6µM, DT40 TDP1 no CPT 3.3µM, TDP1 cell CPT 5.2µM, ELG1 repair inh inconclusive, HT1080-NT tox 5µM, IL-1B inflam inh -105
COc1ccc(C)cc1NCc1ccc([N+](=O)[O-])cc1	ELG1 repair inh inconclusive
O=C(NCc1ccco1)c1cnn2c(C(F)F)cc(-c3ccccc3)nc12	ELG1 repair inh inconclusive
CCOC(=O)c1c(-c2ccccc2)c2cc(OC)ccc2n1CCCN(C)C	DT40 TDP1 no CPT inconclusive, TDP1 cell CPT inconclusive, ELG1 repair inh inconclusive, IL-1B inflam inh -50
O=C(COC(=O)/C=C/c1ccccc1)NCCc1ccc(F)cc1	none
CS(=O)(=O)N1CCc2cc(-c3csc(NC(=O)Cc4ccccc4)n3)ccc21	HT1080 IDH1KD tx inconclusive, DT40 TDP1 no CPT inconclusive, TDP1 cell CPT inconclusive, ELG1 repair inh 18µM, HT1080-NT tox inconclusive, IL-1B inflam inh inconclusive
Clc1cc(Cl)c(OCCCCn2cncn2)c(Cl)c1	TDP1 cell CPT inconclusive
Cc1cccc(N2CCN(C(=O)c3ccccc3OCc3c(C)noc3C)CC2)c1C	DT40 TDP1 no CPT 16µM, TDP1 cell CPT 18µM, IL-1B inflam inh inconclusive
CC(=O)N1CCN(S(=O)(=O)c2cccc(C(=O)OCc3ccc(C(C)(C)C)cc3)c2)CC1	DT40 TDP1 no CPT 8.2µM, TDP1 cell CPT 7.3µM
